# From PubChem BioAssay (NCATS)
# Unmarked numbers belong to inactive results. Calls follow the shape of the dose curve; as a rule, active = well fitted activation curve with a large enough effect; inconclusive = small, poorly fitted or top-dose-only effect; inactive = flat fitted curve, though single readings scatter.
# Assay: Cellular Toxicity (caspase-3) SHSY5Y (AID 657)
# Settings: SH-SY5Y caspase-3 activation, DMSO zero, 10 µM staurosporine = 100%; series mostly up to 91.7 µM; caspase-3 activation: at the top concentration
# Text: NIH Chemical Genomics Center [NCGC]
# NIH Molecular Libraries Screening Centers Network [MLSCN]
# National Institutes of Environmental Health Sciences [NIEHS]
# National Toxicology Program [NTP]
# We have developed a 1536-well cell-based assay for quantitative high throughput screening (qHTS) against a number of cell lines to determine in vitro caspase 3/7 activity of small molecules. This particular assay uses the SH-SY5Y cell line which is derived from human neuroblastoma.
# NCGC Assay Protocol Summary:
# The Caspase-Glo 3/7 assay (Promega) is a homogeneous method to measure caspase-3 and caspase-7 activities in cultured cells. The quantitation of caspase 3/7 activity is based on the cleavage of a peptide-aminoluciferin substrate. After caspase cleaves the substrate the free aminoluciferin is liberated and serves as the substrate of luciferase, which generates the light. The luminescent signal is proportional to the amount of caspase 3/7 activity present.
# Using the Caspase-Glo 3/7 assay, the amount of caspase 3/7 activity was measured in the SH-SY5Y cell line with complete culture medium following compound treatment for 16 hours. The assay was performed in opaque white 1536-well plates. In the screen, staurosporine and doxorubicin were used as positive controls. Library compounds were measured for their ability to cause the activation of caspase 3/7 in the cell line, as reflected by an increase in luminescence signal, in a concentration-dependent manner. Data were normalized to the controls for basal activity (DMSO only) and 100% stimulation (10 uM staurosporine). AC50 values were determined from concentration-response data modeled with the standard Hill equation.
# qHTS protocol for caspase 3/7 assay in SH-SY5Y cells
# [Step] [Parameter] [Value] [Description]
# 1. Reagent; 5 uL; 1500 SH-SY5Y cells/well
# 2. Time; 5 hr; 37 °C incubation
# 4. Controls; 23 nL; doxorubicin 7 pM to 100 uM & staurosporine 1.4 pM to 20 uM
# 5. Time; 16 hr; 37 °C incubation
# 6. Reagent; 5 uL; Caspase-Glo 3/7 reagent
# 7. Time; 1 hr; Room Temperature
# 8. Detection; Luminescence; Viewlux plate reader
# Keywords: caspase 3/7, apoptosis, SH-SY5Y cell line, luminescence, NTPHTS, NTPHTS_NCGC, NIEHS, EPA, DSSTox, MLSMR, MLSCN, NIH Roadmap, qHTS, NCGC
row,Compound,caspase-3 activation
1,Clc1ccc(C(c2ccccc2Cl)C(Cl)(Cl)Cl)cc1 (stereo not given),8.2%
2,CCN(CC)CCO,0.435%
3,Nc1ccc(-c2ccc(N)cc2)cc1,1.38%
4,Cl/C=C/Cl,0.244%
5,Cl/C=C/CCl,-2.68%
6,COC(C)(C)C,-0.0326%
7,N#CCBr,-0.286%
8,Nc1c(Br)cc([N+](=O)[O-])cc1[N+](=O)[O-],2.09%
9,CCC/C=N/O,-0.62%
10,CCC[N+](=O)[O-],1.68%
11,O=S(=O)(O)F,0.961%
12,CC(C)(Cl)Cl,-0.249%
13,O=C(O)C(Cl)Br (stereo not given),1.28%
14,CCCCCCCCCCCOC(=O)c1ccccc1C(=O)OCCCCCCCCCCC,1.01%
15,O=P(OCCCl)(OCCCl)OCCCl,-1.37%
16,CCSC(=O)N1CCCCCC1,0.577%
17,Nc1ccc(Cc2ccc(N)cc2)cc1,1.78%
18,CN(C)c1ccc(N(C)C)cc1,-2.37%
19,Cc1ccc2c(C)cccc2c1,-0.235%
20,CCCCCC[N+](=O)[O-],-1.62%

row,Compound,caspase-3 activation
1,Cc1cc(Cl)ccc1O,0.651%
2,CCOP(=O)(OCC)OCC,-1.56%
3,Clc1cccc(Cl)c1Cl,-0.714%
4,C=CCCl,1.75%
5,Cc1cc(C)cc(OP(=O)(Oc2cc(C)cc(C)c2)Oc2cc(C)cc(C)c2)c1,0.963%
6,S=c1[nH]c2ccccc2[nH]1,-0.547%
7,CC(=O)CCC(C)=O,1.32%
8,O=c1ccc(=O)[nH][nH]1,-0.855%
9,O=[N+]([O-])c1ccccc1-c1ccccc1,0.544%
10,ClC(Cl)C(Cl)Cl,-0.183%
11,CCCCC(CC)COC(=O)c1ccc(C(=O)OCC(CC)CCCC)c(C(=O)OCC(CC)CCCC)c1 (stereo not given),1.29%
12,Nc1ccc(Oc2ccc(N)cc2)cc1,2.2%
13,CCN(CC)N=O,1.22%
14,CC(C)OC(=O)Cc1ccccc1,-0.776%
15,O=[N+]([O-])c1ccccc1O,-0.911%
16,CSSC,1.01%
17,ClP(Cl)(Cl)(Cl)Cl,-0.58%
18,Clc1ccc(C(Cl)(Cl)Cl)cc1Cl,0.75%
19,Nn1cnnc1,0.677%
20,O=[N+]([O-])c1ccc(Cl)c(Cl)c1Cl,-1.38%
